Assay outcomes (PubChem BioAssay)
Most compounds without a hit are left out; they make up all but 8% or so of the library.
HT1080 IDH1KD tx: toxicity to HT-1080 IDH1 knockdown cells (counter line); 2% of 360,000 active; Potency, µM (titrated, usually from 46.1 µM), without a hit: at the highest dose activity, negative = toxicity, usual class: cytotoxic; AID 686971; HT-1080 IDH1 knockdown viability, ATP luminescence, 48 h;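 further: 0% = DMSO wells and -100% = cell-free medium wells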
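CellTiter-Glo luminescence after 48 h compound exposure at 37 degrees C of IDH1-knockdown HT-1080 cells in 5% FBS RPMI. %Activity scaled between DMSO wells and cell-free media wells, with curves fitted and assigned curve classes.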
SW480 rereplic: inducers of DNA re-replication in SW480 colon cancer cells; AID 624297; Potency, µM (top dose mostly 46.1 µM), for the others: top-dose re-replication activation, usual class: activators; 1.8% of 340,000 active; SW480 DNA re-replication, Hoechst DNA content imaging, 48 h; further: % of control where 0% means no effect; nearly all actives have a fitted effect of over 55% in size
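Image-based DNA-content assay: after two days of treatment, nuclei were labelled with the DNA dye Hoechst and imaged, and hits were compounds raising the count of nuclei showing high fluorescence intensity.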
KB-3-1 cytotox: kills parental KB-3-1 adenocarcinoma cells. 1.4% of 400,000 active. KB-3-1 viability, CellTiter-Glo ATP luminescence, 72 h. Potency, µM (titrated, usually from 46.1 µM), hits mostly cytotoxic; further: on the % scale 0 is the no-effect control and ±100 the full control effect; nearly all actives have a fitted effect of over 60% in size
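Parental KB-3-1 adenocarcinoma cells in phenol-red-free DMEM with 10% FBS were pin-treated with compounds at several concentrations, incubated 72 h at 37 °C, and viability read by CellTiter-Glo luminescence; concentration-effect curves were fitted after normalization.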
MCF10A rerep: DNA re-replication induction in MCF 10a cells | MCF 10A DNA re-replication, Hoechst nuclear intensity, 48 h | Potency, µM (doses to about 46.1 µM), without a hit: top-dose activity, positive = re-replication, usual class: activators | 2.9% of 350,000 active | AID 624296; further: % of control where 0% means no effect; nearly all actives have a fitted effect of over 50% in size
HT1080-NT tox: kills 2HG-producing HT-1080-NT fibrosarcoma cells. HT-1080-NT fibrosarcoma viability, CellTiter-Glo ATP luminescence, 48 h. Potency, µM (top dose mostly 46.1 µM), for inactives: at the highest dose activity, negative = less viability, most hits filed as cytotoxic. 1.6% of 360,000 active. AID 686970;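 further: NT is the 2HG producing partner of a matched IDH1 knockdown line; 0% = DMSO-treated cells and -100% = media-only wells without cells; nearly all actives have a fitted effect of over 55% in size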
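Read-out is CellTiter-Glo luminescence after 10 minutes at room temperature, following 48 hours' compound treatment of HT-1080-NT cells (750 cells/well, RPMI, 5% FBS, 37 degrees C).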
KB-V1 MDR tox: kills drug-selected multidrug resistant KB-V1 cells; KB-V1 MDR cells viability, CellTiter-Glo, 72 h; AID 1347076; Potency, µM (highest dose often 46.1 µM), most hits filed as cytotoxic; 3.4% of 400,000 active; further: on the % scale 0 is the no-effect control and ±100 the full control effect; nearly all actives have a fitted effect of over 60% in size
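KB-V1, DMEM (no phenol red) + 10% FBS; cpd pin-transferred, titration series; 72 h, 37 degrees C; CellTiter-Glo, luminescence. Data normalized, curve-fit.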
Active calls of the source: *; i = inactive; ? = inconclusive; · = not tested or not shown; ! = not active in a repeat; [ ] = dose if it differs, or a comment. The call rests on the fitted dose curve; in most records, active means well fitted curve in the direction sought with a large enough effect; inconclusive means small, poorly fitted or top-dose-only effect, or another doubt; inactive means no such curve, though single readings can be large; an effect the other way counts as inactive or inconclusive. Potency means the concentration at half of the fitted maximal effect.

SMILES	HT1080 IDH1KD tx	SW480 rereplic	KB-3-1 cytotox	MCF10A rerep	HT1080-NT tox	KB-V1 MDR tox
OC[C@@H]1CN(Cc2ccc(-c3ccccc3)cc2)C[C@H](n2cnc3c(N4CCOCC4)ncnc32)O1	20.6µM*	·	i	·	18.4µM*	i
CCOC(=O)c1ccc(NC(=O)c2c(NCc3cc(OC)ccc3OC)sc3c2CCC3)cc1	·	·	i	·	·	i
CCC(=O)Nc1ccc(N2CCCCC2)c(C(=O)Nc2ccccc2C)c1	-0.2%	-6.2%	i	2.8%	6.8%	11.6µM*
CCCCCC(=O)N1C[C@H](O)[C@@H](n2cc(COC(=O)c3ccccc3)nn2)C[C@@H]1c1ccccc1	0.9%	·	i	·	7.6%	i
N#CCC(=O)Nc1ccc(C(=O)OC(C(=O)Nc2ccc([N+](=O)[O-])cc2Br)c2ccccc2)cc1 (configuration not stated)	-10.8%	-2.8%	i	-2.5%	-7.3%	i
O=C(c1ccc(Cl)c(S(=O)(=O)N2CCc3ccccc32)c1)N1CCN(c2ccccc2O)CC1	?	15.2%	i	?	-20.6%	18.4µM*
CCOC(=O)Cc1csc(NC(=S)NC(=O)CC(C)C)n1	-19.7%	-0.4%	i	15.7%	-15.7%	i
O=S(=O)(c1ccc(N2CCCC2c2nc3ccccc3s2)nc1)N1CCOCC1 (configuration not stated)	-10.4%	-1.2%	i	3.9%	-9.0%	8.2µM*
COc1cc2nc(Nc3ccc(C)c(Cl)c3)nc(N)c2cc1OC	13µM*	20.6µM*	i	20.6µM*	?	?
Cc1ccc(-c2onc3ccc(Cl)cc23)cc1	-5.0%	?	i	1.8%	-7.2%	i
CCOC(=O)N1CCN(C(=O)c2ccc3c(=O)n(Cc4ccc(Cl)cc4)c(=S)[nH]c3c2)CC1	-20.6%	-4.4%	23.1µM*	?	-2.1%	13µM*
C/C=C(\C)C(=O)OC1[C@H](OC(C)=O)C2(CO)C(CC1(C)C)C1=CCC3C4(C)CCC(O[C@@H]5O[C@H](C(=O)O)[C@@H](O[C@@H]6O[C@H](CO)[C@@H](O)[C@H](O)[C@H]6O)[C@H](O)[C@H]5O[C@H]5O[C@H](CO)[C@@H](O)[C@H](O)[C@H]5O)[C@](C)(CO)C4CCC3(C)[C@]1(C)C[C@H]2O (some centres not stated)	·	2.4%	i	6.51µM*	·	?
Cc1ccc(Nc2nc(NCC3CCCO3)nc(N)c2[N+](=O)[O-])cc1 (configuration not stated)	-18.2%	28.7%	i	11.6%	-20.2%	20.6µM*
O=C1/C(=C/c2ccc(F)cc2)CCC1C1CCCC1 (configuration not stated)	28.3%	1.3%	i	-0.4%	20.7%	i
Cc1[nH]c(=O)[nH]c(=O)c1/C=N/NC(=O)[C@H](CC(C)C)NC(=O)OC(C)(C)C	6.5%	-121.9%	i	-8.0%	2.2%	i
CC(C)C[C@@H](CO)N(Cc1ccccc1)S(=O)(=O)N(Cc1ccccc1)[C@H](CO)CC(C)C	?	11.2%	?	?	?	20.6µM*!
Fc1ccc(CN(Cc2ccccc2)C(c2cccs2)c2nnnn2C2CCCCC2)cc1 (configuration not stated)	-17.6%	-5.9%	?	?	-4.5%	?
COc1ccccc1-n1cnc2cc(C(=O)N3CCOCC3)ccc21	18.2%	-4.6%	i	-2.1%	9.4%	i
CCN(CC)CCNC(=S)Nc1ccc2nc(N3CCN(CC)CC3)cc(C)c2c1	?	?	i	?	-23.7%	i
O=C(NCCN1CCOCC1)C(=O)NCC1OCCN1S(=O)(=O)c1ccc(F)cc1 (configuration not stated)	1.2%	16.6%	·	-0.3%	2.3%	·
COc1ccc(OC)c(/C(O)=C/C(=O)C(=O)Nc2ccccc2OC)c1	1.1%	-15.4%	i	5.6%	4.3%	9.2µM*
CC(=O)OCc1cc(=O)n2nc(C3CCCCC3)sc2n1	·	·	i	·	·	i
Cc1ccc(S(=O)(=O)NCCCN(C)C)cc1	11.3%	-5.7%	i	6.0%	1.5%	i
Cc1ccc(C(=O)N/C(=C\c2ccc(-c3cccc([N+](=O)[O-])c3)o2)C(=O)NCCCN2CCOCC2)cc1	?	?	?	3.7%	18.4µM*	?
Cc1cc(Br)ccc1OCCCCNC(C)(C)C	?	2.9%	?	0.1%	13µM*	i
SMILES	HT1080 IDH1KD tx	SW480 rereplic	KB-3-1 cytotox	MCF10A rerep	HT1080-NT tox	KB-V1 MDR tox
COc1ccc(S(=O)(=O)Nc2ccccc2C(N)=O)cc1OC	4.2%	6.51µM*	i	-7.3%	27.2%	i
CC(NC(=O)/C(C#N)=C/c1cccs1)c1ccccc1 (configuration not stated)	-20.5%	-4.5%	i	0.8%	0.0%	i
Cc1ccc(S(=O)(=O)CCC(=O)NC2CCCC2)cc1	12.8%	20.6µM*	i	1.2%	2.6%	i
CC1CCC(NC(=O)C2CCN(C(=O)Nc3ccccc3)CC2)CC1 (configuration not stated)	-8.6%	-1.4%	i	?	0.5%	16.4µM*
O=C(Cn1nc(-c2ccccc2F)ccc1=O)Nc1ccc(S(=O)(=O)N2CCCCCC2)cc1	-9.6%	14.6µM*	i	21.6%	0.8%	13µM*
CCCCCc1cc(=O)oc2c(C(CCN(CC)CC)c3cc(OC)c(OC)c(OC)c3)c(OC)cc(OC)c12 (configuration not stated)	18.4µM*	0.6%	?	-2.7%	?	i
O=C(NC1CCCC1)c1cnn2c(C(F)(F)F)cc(-c3ccco3)nc12	?	0.1%	i	?	3.0%	5.17µM*
CCN1CCN(Cc2ccc(NC(=O)c3ccc(C)c(NC(=O)c4cccc5[nH]ccc45)c3)cc2C(F)(F)F)CC1	?	3.26µM*	16.4µM*!	?	?	?
COc1ccc(-n2cnc3cc(NC(=O)c4ccco4)ccc32)cc1	-15.3%	11.7%	?	17.8%	13.0%	16.4µM*
N#CCCn1cc(C=C(C#N)C#N)c(-c2ccc(Cl)cc2)n1	-7.5%	?	i	3.66µM*	-12.6%	i
COc1cccc(CNC23CC4CC(CC(C4)C2)C3)c1OCc1ccccc1	-11.6%	?	?	29.5%	-25.3%	20.6µM*
Cc1ccc2[nH]c(C(=O)N/N=C/c3ccccc3O)c(C)c2c1	2.59µM*	24.0%	?	18.2%	?	i
Cc1ccc(-n2c(=O)c3c4c(sc3n(Cc3ccccc3F)c2=O)CCC4)cc1C	·	·	i	·	·	i
Cc1c(NC(=O)C2CCCO2)cccc1[N+](=O)[O-] (configuration not stated)	-9.9%	-32.1%	i	-13.6%	7.4%	i
O=C(/C=C/c1ccccc1)Nc1nnc(-c2ccco2)o1	2.7%	?	i	78.1%	-1.9%	?
COc1ccccc1NC(=O)C(=O)NCC(c1ccco1)N1CCc2ccccc2C1 (configuration not stated)	1.4%	18.9%	i	9.5%	12.6%	i
COC(=O)c1ccc(/C=C(\C#N)C(=O)NC(C)c2ccccc2)cc1 (configuration not stated)	?	?	?	18.4µM*	?	i
O=C(N/C(=C/C=C/c1ccccc1)C(=O)N1CCCCC1)c1ccc([N+](=O)[O-])cc1	-1.0%	-29.8%	i	0.581µM*	-0.7%	i
